Molecules are shown by their SMILES. “And” between values parts separate entries of the source, which are not always exact repeats. Identical values can stand only once. About 1,100 (52%) of roughly 2,100 compounds were called active. Another 29% or so got no clear call; they are omitted. The set was probably picked from earlier hits. The list shows a part of the results. A number with no mark means an inactive call. The call rests on the fitted dose curve; in most records, active means well fitted inhibition curve with a large enough effect; inconclusive means small, poorly fitted or top-dose-only effect; inactive means no such curve, though single readings can be large or run the other way.
On the % scale 0 is the no-effect control and ±100 the full control effect; potency means the concentration at half of the fitted maximal effect.

Chain of DNA dC->dU-editing enzyme APOBEC-3F (Homo sapiens) (Q8IUX4 whole entry, looked up): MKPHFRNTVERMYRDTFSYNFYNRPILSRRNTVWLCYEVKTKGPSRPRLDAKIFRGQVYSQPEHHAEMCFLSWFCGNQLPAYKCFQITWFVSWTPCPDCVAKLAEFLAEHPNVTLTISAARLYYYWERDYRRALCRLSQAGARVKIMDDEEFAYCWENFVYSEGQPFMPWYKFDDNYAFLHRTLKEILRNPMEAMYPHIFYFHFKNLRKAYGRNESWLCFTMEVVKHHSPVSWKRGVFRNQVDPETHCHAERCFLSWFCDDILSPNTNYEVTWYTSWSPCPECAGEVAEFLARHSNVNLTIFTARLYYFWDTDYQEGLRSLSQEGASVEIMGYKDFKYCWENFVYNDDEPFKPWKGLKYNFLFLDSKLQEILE

The test deals with DNA dC->dU-editing enzyme APOBEC-3F (Homo sapiens) (UniProt Q8IUX4). Kind of test: qHTS for inhibitors of Vif-A3F interactions: Cherry picks counterscreen. Further: nearly all actives have a fitted effect of over 65% in size. To be noted: HeLa A3F-eYFP/Vif cells, eYFP fluorescence, 24 h; series mostly up to 46.1 µM; activity, negative = inhibitor: at the top concentration. The method in brief:
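HeLa cells stably expressing A3F-eYFP and Vif, cultured overnight, then treated 24 h at 37 degrees C with compounds at several concentrations; yellow fluorescence (488 nm Ex/500-530 nm Em) imaged on Acumen; MG132 positive control.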
A general note: Quantitative high-throughput screening tests each substance at several concentrations.
On to `COc1ccccc1C(=O)N1CCN(c2cccc(Cl)c2)CC1`, for which the Potency was 1.25 µM (active).

For the compound `Cn1ccnc1Sc1nc2ccccc2nc1NS(=O)(=O)c1ccccc1`, the Potency is 16.4 µM (active). With `Cc1ccc(/C=N/NC(=O)c2nc3nc(C)cc(C)n3n2)cc1`, the “activity, negative = inhibitor” value is 7.3%. As for `COc1cc2c(cc1OC)C(C)N(C(=O)c1cc(C)on1)CC2` (centres undefined), the Potency was 0.994 µM (active). Consider `Cc1ccc(C(=O)c2cc([N+](=O)[O-])ccc2N2CCN(C)CC2)cc1`, for which the Potency was 4.98 µM (active). For the compound `CSc1cccc(NC(=O)c2cc3c(COC(C)=O)cnc(C)c3oc2=O)c1`, the “activity, negative = inhibitor” value is 3.84%.

On to `O=[N+]([O-])c1ccccc1C1Nc2cccc3cccc(c23)N1`, for which the “activity, negative = inhibitor” value was 9.7%. Consider `O=[N+]([O-])c1ccc(C2=Nc3cc(Cl)ccc3OC2)cc1`, for which the “activity, negative = inhibitor” value is -10.5%. With `COc1cc(C2Nc3ccc4ncccc4c3C3=C2C(=O)CCC3)cc(OC)c1O` (centres undefined), the Potency was 15.8 µM (active). Regarding `c1cncc(-c2nc(NCc3cccs3)c3ccccc3n2)c1`, the “activity, negative = inhibitor” value is -5.28%. In the case of `Cn1cc(C2=C(c3ccc(Cl)cc3Cl)C(=O)NC2=O)c2ccccc21`, the Potency is 14.6 µM (active) and 20.6 µM (active). `CCn1c(CNC(=O)c2cc(OC)c(OC)c(OC)c2)cc2cc(C)ccc21`: the “activity, negative = inhibitor” value was 13.7%. `Cc1ccc2nc(NS(=O)(=O)c3ccc(Cl)cc3)c(Nc3ccc(C(=O)O)cc3)nc2c1`: the Potency was 14.6 µM (active).

`CC(=O)c1c(C)[nH]c(C(=O)Nc2ccc(Cl)cc2F)c1C`: the “activity, negative = inhibitor” value is -0.176%. With `O=C(Cn1c(=O)n(Cc2ccco2)c(=O)c2sc3ccccc3c21)Nc1ccccc1C(F)(F)F`, the Potency is 23.1 µM (active). As for `Clc1ccccc1/C=N/NC1=Nc2cccc3cccc1c23`, the Potency is 16.4 µM (active).

As for `COc1cccc(/C=N/n2c(C3CCCCC3)n[nH]c2=S)c1O`, the “activity, negative = inhibitor” value is 3.52%. On to `CCc1cccc2c(C(O)c3c[nH]c4ccccc34)c[nH]c12` (centres undefined), for which the Potency is 20.6 µM (active). For the compound `Cc1cc(C)cc(NC(=O)/C=C/c2ccc([N+](=O)[O-])s2)c1`, the Potency is 16.4 µM (active). The same measure, in the same setting: then `N=C1/C(=C\c2coc3ccccc3c2=O)C(=O)N=C2SC(c3ccncc3)=NN12`, with 20.6 µM (active). With `CCOC(=O)c1cnc(-n2nc(C)cc2C)nc1NNc1cc(C)nc(-c2ccccc2)n1`, the “activity, negative = inhibitor” value is 2.69%.

For the compound `C/C(=N\Nc1nc(C)cc(-c2ccccc2)n1)c1ccc(F)cc1`, the “activity, negative = inhibitor” value is -4.82%.

With `CN(C)c1ccc(/C=C/c2ccnc3ccc(Br)cc23)cc1`, the Potency was 4.61 µM (active).

In the case of `O=C(NC1C/C(=N/O)c2cc3c(cc21)OCO3)C(F)(F)F` (centres undefined), the “activity, negative = inhibitor” value was 11.8%. For the compound `CCOc1ccc(Cn2c3ccc(OC)cc3c3nc4ccccc4nc32)cc1`, the Potency is 18.4 µM (active). As to `CCn1c2ccccc2c2cc(NC(=O)CNCc3ccccc3OC)ccc21`, the Potency was 4.98 µM (active). For `Cn1c(/C=C/c2ccc([N+](=O)[O-])o2)nc2ccccc2c1=O`, the Potency was 23.1 µM (active). Same read-out and setting: the same measure for `CCc1ccc(NC(=O)/C(C#N)=C/c2cc3ccc(C)cc3nc2N2CCOCC2)cc1`: 23.1 µM (active); for `CCC1=Nc2cc(C(=O)NCc3cccnc3)ccc2Sc2ccc(C)cc21`: 5.59 µM (active). In the case of `CN(C)/C=N/C1=C(C#N)C(c2cccs2)c2ccc3ccccc3c2O1` (centres undefined), the Potency is 4.98 µM (active). Take `CCN(CC)c1nc2ccccc2nc1C(C#N)C(=O)NCCc1ccccc1` (centres undefined): the Potency was 7.31 µM (active). In the case of `Cc1cc(NC(=O)Nc2nnc(N(C)Cc3ccccc3)s2)ccc1Br`, the “activity, negative = inhibitor” value was 0.433%. On to `N#C/C(=C\c1ccccc1[N+](=O)[O-])C(=O)NCc1ccccc1`, for which the “activity, negative = inhibitor” value is 0.631%.

Take `COc1cc(C(=O)N/N=C/C2CC=CCC2)cc(OC)c1OC` (centres undefined): the “activity, negative = inhibitor” value is -4.4% [at 36.9 µM].

For the compound `Cc1ccc2nccc(/C=C/c3ccc(N(C)C)cc3)c2c1`, the Potency was 9.2 µM (active).

Consider `Cc1ccc(NC(=O)C2CCN(S(=O)(=O)c3ccc(Cl)c(C(F)(F)F)c3)CC2)nc1`, for which the “activity, negative = inhibitor” value was 0.17% [at 36.9 µM]. With `Cc1ccc(C)c2nc3sc(C(=O)N4CCOCC4)c(N)c3cc12`, the Potency is 15.8 µM (active). With `CCN(CCCN(C)C)c1ccc(/C=C/c2ccnc3ccccc23)cc1`, the Potency is 20.6 µM (active).

Take `COc1ccc(NC(=O)CSc2ccc3c4c(cccc24)C(=O)c2ccccc2-3)cc1`: the Potency is 14.6 µM (active). Regarding `CCC(=O)OCc1cnc(C)c2oc(=O)c(C(=O)Nc3ccccc3C(F)(F)F)cc12`, the “activity, negative = inhibitor” value is -17.4%. On to `CN1/C(=C\C=C2/SC(=S)NC2=O)C(C)(C)c2ccccc21`, for which the Potency was 3.96 µM (active). As to `CCN1C(=S)SC(=O)C1=C1C=C(C)N(Cc2ccco2)C(C)=C1`, the Potency was 15.8 µM (active). `CN(C)c1ccc(C2C=C(c3ccccc3)Nc3nnnn32)cc1` (centres undefined): the Potency is 16.4 µM (active). Regarding `CNCC(O)Cn1c2c(c3ccccc31)CCCC2` (centres undefined), the “activity, negative = inhibitor” value is -7.5% [at 36.9 µM]. In the case of `COC(=O)COc1cccc2c(=O)n(CC(=O)NCc3ccccc3)ccc12`, the Potency is 4.44 µM (active).

As to `CN(CC(=O)Nc1ccc(Cl)c(C(F)(F)F)c1)C(=O)c1ccc(S(=O)(=O)N2CCOCC2)cc1`, the Potency was 4.44 µM (active). In the case of `COc1cc(/C=C(/C#N)c2nc3ccccc3[nH]2)ccc1OC(=O)c1ccco1`, the “activity, negative = inhibitor” value was 32.9% [at 36.9 µM].

In the case of `Cc1ccc(Cc2c(C3CCCCC3)nc3ccc(C)cn23)cc1`, the “activity, negative = inhibitor” value is -21.2% [at 36.9 µM].

For the compound `C[C@]12CCC[C@H](O1)c1c(cc3c(c1O)C(=O)c1c(O)cc(O)cc1C3=O)O2`, the Potency is 20.6 µM (active). Take `CCC(=O)Nc1nc2ccc(NC(=O)c3cc(OC)c(OC)c(OC)c3)cc2s1`: the “activity, negative = inhibitor” value was -5.46% [at 36.9 µM]. Consider `COc1cc(OC)c(OC)cc1/C=C1\CC(C)C/C(=C\c2cc(OC)c(OC)cc2OC)C1=O` (centres undefined), for which the Potency is 18.4 µM (active). Turning to `Cc1sc2nc(SCC(=O)N3CCOCC3)[nH]c(=O)c2c1-c1ccccc1`, the “activity, negative = inhibitor” value was -14.6%. `CCOc1ccc(-n2nnnc2SCC(=O)c2ccccc2)cc1`: the Potency was 15.8 µM (active). `CCCCn1c(N)c(N(CCC(C)C)C(=O)c2ccc([N+](=O)[O-])o2)c(=O)[nH]c1=O`: the “activity, negative = inhibitor” value was -13.3%. Regarding `CCN1C(=O)/C(=C/c2ccc(N3CCCC3)cc2)NC1=S`, the Potency is 20.6 µM (active).

Consider `C=C(C)CNC(=S)N/N=C1\CCCCc2ccccc21`, for which the “activity, negative = inhibitor” value is 2.63%. Turning to `C=CCOC(=O)C1=C(C)NC(C)=C(C(=O)OCC=C)C1c1cn(-c2ccccc2)nc1-c1ccco1`, the “activity, negative = inhibitor” value is -10.3% [at 36.9 µM]. For the compound `Cc1cc(N2CCCC2)ccc1/C=C1\NC(=S)N(C)C1=O`, the Potency is 2.91 µM (active). As for `Cc1c(N2C(=O)/C(=C/c3ccc(N(C)C)cc3)N(C)C2=S)c(=O)n(-c2ccccc2)n1C`, the Potency is 20.6 µM (active). Turning to `COc1ccc2nc(SCC(=O)N3CC(=O)Nc4ccccc43)c(C#N)cc2c1`, the Potency was 16.4 µM (active). For the compound `O=C(N/N=C/c1ccco1)c1cc(-c2ccncc2)nc2ccccc12`, the Potency was 6.27 µM (active). In the case of `O=C(Nc1nc2ccc(F)cc2s1)c1ccc([N+](=O)[O-])o1`, the Potency is 15.8 µM (active). As to `CCOc1cc(/C=C(\C#N)c2nc(-c3cccs3)c(NC(C)=O)s2)ccc1O`, the “activity, negative = inhibitor” value is 39.2%. As for `COc1cc(-c2cnc3c(NC(C)=O)cc(-c4ccccc4CN(C)C)cn23)cc(OC)c1OC`, the Potency was 12.5 µM (active). With `CN(C)c1ccc(C=C2SC(=S)N(Cc3ccco3)C2=O)cc1`, the Potency was 3.96 µM (active). Still for that read-out and setting: then `Cc1sc(-c2cc3c([nH]c2=O)CC(c2ccccc2)CC3=O)nc1-c1ccc(Cl)cc1` (centres undefined), with 8.2 µM (active). Consider `Cc1ccc2nc(/C(C#N)=C/c3ccc(-c4ccccc4C(=O)O)o3)[nH]c2c1`, for which the Potency is 4.61 µM (active).

Turning to `Nc1ccc(/C=C/c2cc(Cl)nc3ccccc23)cc1`, the Potency was 23.1 µM (active). In the case of `CCN(CC)CCCNc1ccc2ncn3c4ccc(O)cc4c(=O)c1c23`, the Potency is 20.6 µM (active). Consider `COc1ccc(-c2cc(-c3nnc(COC(=O)c4ccncc4)o3)c3ccccc3n2)cc1OC`, for which the “activity, negative = inhibitor” value was 4.55%. Turning to `O=c1oc2c3c4c(cc2c(C(F)(F)F)c1CCN1CCOCC1)CCCN4CCC3`, the Potency is 3.66 µM (active).

On to `Cc1cccc2[nH]cc(/C=C3/C=Nc4ccccc43)c12`, for which the Potency was 20.6 µM (active). On to `COC(=O)c1sccc1NC(=S)Nc1cc(C)cc(C)c1`, for which the “activity, negative = inhibitor” value is 7.32%. Consider `Cc1cnc(NC(=O)CC(C)c2ccccc2)s1` (centres undefined), for which the Potency was 5.59 µM (active). On to `CCCN1CCc2c(sc(NC(=S)NC(=O)c3ccccc3)c2C#N)C1`, for which the Potency was 16.4 µM (active). For `COc1cc2c3nnc(-c4ccc(F)cc4)c-3cn(Cc3ccc(C)cc3)c2cc1OC`, the Potency was 15.8 µM (active). Take `CCCCNc1c(-c2ccc(SC3CCCCC3)cc2)nc2cnccn12`: the Potency is 4.44 µM (active). As for `CC(C)(C)c1ccc(Cn2c(=O)cnc3ccccc32)cc1`, the “activity, negative = inhibitor” value was -20.8%. Consider `COc1ccccc1Nc1nnc(SCC2CCCCO2)s1` (centres undefined), for which the Potency was 14 µM (active). As for `CN(C)CCCN(C(=O)/C=C/c1cccs1)c1nc2ccc(F)cc2s1`, the “activity, negative = inhibitor” value was -13.7%. With `COc1ccccc1N1C(=O)c2cccc3c(C(=O)O)ccc(c23)C1=O`, the “activity, negative = inhibitor” value is -7.57% [at 36.9 µM]. On to `COc1ccc(CCNC(=O)CC2(CC3=NS(=O)(=O)c4ccccc4N3)CCCC2)cc1OC`, for which the “activity, negative = inhibitor” value is -12% [at 36.9 µM]. For `COc1ccc(NC(=O)C2(C)Cc3c(-c4cccc(C(N)=O)c4)ccnc3O2)cn1` (centres undefined), the Potency was 12.5 µM (active). With `COc1cc(C(=O)NCCOc2cc(C)cc(C)c2)cc(OC)c1OC`, the Potency is 2.8 µM (active). Still for that read-out and setting: then `COc1cc(-c2cc(NC=O)c3ncc(-c4ccc(C(C)=O)cc4)n3c2)cc(OC)c1OC`, with 17.7 µM (active); and `Nc1ccccc1/C=C/c1ccnc2ccccc12`, with 16.4 µM (active). Take `O=C1CN(C(=O)c2cc(Br)c(Br)s2)c2ccccc2N1`: the Potency is 6.27 µM (active).

Regarding `C=CCn1c(SCc2c(C)noc2C)nc2cc(C(=O)O)ccc2c1=O`, the Potency was 17.7 µM (active). `Cc1c(/C=N\NC(=O)c2cc3ccccc3o2)c2ccccc2n1C`: the Potency was 5.59 µM (active). In the case of `CC(=O)c1cccc(-c2ccnc3c2CC(C(=O)NCC2CC2)O3)c1` (centres undefined), the Potency is 14 µM (active). The same measure, in the same setting: the same measure for `CCOC(=O)N1CCN(C(=O)c2ccccc2-c2ccccc2)CC1`: 2.8 µM (active); for `Cc1ccsc1/C=N\NC(=O)c1n[nH]c2c1CCC2`: 3.96 µM (active).

With `COc1ccccc1NS(=O)(=O)c1cc([N+](=O)[O-])ccc1N/N=C/c1c[nH]c2ccccc12`, the Potency is 13 µM (active).

As for `COc1cc(OC)c(/C=C/c2ccnc3ccccc23)c(OC)c1`, the Potency is 5.8 µM (active).

These data come from PubChem BioAssay AID651815 (National Center for Advancing Translational Sciences (NCATS), 2012).
